In article PMC8384837, “Expanding the binding specificity for RNA recognition by a PUF domain”:

Experiments:
Experiment in all cases: yeast three-hybrid, YBZ-1, SC-Leu-His + 0.5 mM 3-AT, 4 days
Settings in all cases: tags: N-Gal4 AD-HA kept; label: inside an RPR1-promoter hybrid RNA with tandem MS2 sites; ssRNA
[1] = biological target: PUM1 PUF domain R5-FQR (Homo sapiens, UniProt Q14671 828-1176, C1007F;R1008Q;Q1011R)
Outline: (§1)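 Pumilio-1 PUF domain libraries, randomized at the three base-contacting residues of each repeat, were co-expressed with matching RNA elements from a centromeric plasmid in strain YBZ-1, which carries a LexA–MS2 coat fusion and a HIS3 reporter. Transformants grew for four days on SC-Leu (input) or on SC-Leu-His + 0.5 mM 3-AT (selection), and the repeat regions were PCR-amplified and Illumina-sequenced. The interaction score is the log change in variant frequency from input to selection. That logarithm is base 2, with a pseudocount of 1 where a variant was absent.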

[2] = biological target: PUM1 PUF domain R5-KHA (Homo sapiens, UniProt Q14671 828-1176, C1007K;R1008H;Q1011A)
Outline: as §1

[3] = biological target: PUM1 PUF domain R4-DWL (Homo sapiens, UniProt Q14671 828-1176, N971D;H972W;Q975L)
Outline: as §1

[4] = biological target: PUM1 PUF domain R3-LWQ (Homo sapiens, UniProt Q14671 828-1176, C935L;R936W)
Outline: as §1

[5] = biological target: PUM1 PUF domain R7-LFR (Homo sapiens, UniProt Q14671 828-1176, S1079L;N1080F;E1083R)
Outline: as §1

[6] = biological target: T1, PUM1 PUF domain R6-NRG (Homo sapiens, UniProt Q14671 828-1176, Y1044R;Q1047G)
T1 sequence: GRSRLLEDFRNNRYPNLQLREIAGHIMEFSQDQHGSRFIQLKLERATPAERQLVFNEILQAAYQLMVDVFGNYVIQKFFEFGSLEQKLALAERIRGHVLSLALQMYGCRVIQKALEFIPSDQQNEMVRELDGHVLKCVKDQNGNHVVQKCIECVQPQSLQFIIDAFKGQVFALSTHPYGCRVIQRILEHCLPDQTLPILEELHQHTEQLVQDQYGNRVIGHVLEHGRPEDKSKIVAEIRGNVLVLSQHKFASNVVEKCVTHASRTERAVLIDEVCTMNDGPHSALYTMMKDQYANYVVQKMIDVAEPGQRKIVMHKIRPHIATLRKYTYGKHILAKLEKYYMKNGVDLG
Outline: as §1

[7] = biological target: PUM1 PUF domain R2-GWY (Homo sapiens, UniProt Q14671 828-1176, N899G;Y900W;Q903Y)
Outline: as §1

[8] = biological target: PUM1 PUF domain R4-MLC (Homo sapiens, UniProt Q14671 828-1176, N971M;H972L;Q975C)
Outline: as §1

[9] = biological target: PUM1 PUF domain R8-QWG (Homo sapiens, UniProt Q14671 828-1176, N1122Q;Y1123W;Q1126G)
Outline: as §1

[10] = biological target: PUM1 PUF domain R8-TFN (Homo sapiens, UniProt Q14671 828-1176, N1122T;Y1123F;Q1126N)
Outline: as §1

GGCUAGAACUAGUGGAUCCCCCGGCGCCCGGCGGCUCGAGCCCGGGUAAGUGUCAAUAGUCUGCAUGCCGCCGGGCGCCAUGCCUGCAGGUCGACUCUAGAAAACAUG
binding signal [1]: 2.5 log2 enrichment (interaction score) | binding signal [2]: 6.11 log2 enrichment (interaction score)

GGCUAGAACUAGUGGAUCCCCCGGCGCCCGGCGGCUCGAGCCCGGGUAAGUGUAUAUAGUCUGCAUGCCGCCGGGCGCCAUGCCUGCAGGUCGACUCUAGAAAACAUG
binding signal [3]: 5.76 log2 enrichment (interaction score)

GGCUAGAACUAGUGGAUCCCCCGGCGCCCGGCGGCUCGAGCCCGGGUAAGUGUAAGUAGUCUGCAUGCCGCCGGGCGCCAUGCCUGCAGGUCGACUCUAGAAAACAUG
binding signal [4]: 5.4 log2 enrichment (interaction score)

GGCUAGAACUAGUGGAUCCCCCGGCGCCCGGCGGCUCGAGCCCGGGUAAGUGUAAUUAGUCUGCAUGCCGCCGGGCGCCAUGCCUGCAGGUCGACUCUAGAAAACAUG
binding signal [4]: 4.13 log2 enrichment (interaction score)

GGCUAGAACUAGUGGAUCCCCCGGCGCCCGGCGGCUCGAGCCCGGGUAAGUUUAAAUAGUCUGCAUGCCGCCGGGCGCCAUGCCUGCAGGUCGACUCUAGAAAACAUG
binding signal [5]: 5.84 log2 enrichment (interaction score)

GGCUAGAACUAGUGGAUCCCCCGGCGCCCGGCGGCUCGAGCCCGGGUAAGUGUAAAUAGUCUGCAUGCCGCCGGGCGCCAUGCCUGCAGGUCGACUCUAGAAAACAUG
binding signal [6]: 3.99 log2 enrichment (interaction score) | binding signal [3]: 6.99 log2 enrichment (interaction score) | binding signal [7]: 1.07 log2 enrichment (interaction score) | binding signal [8]: 2.59 log2 enrichment (interaction score) | binding signal [9]: 2.95 log2 enrichment (interaction score) | binding signal [2]: 3.94 log2 enrichment (interaction score)

GGCUAGAACUAGUGGAUCCCCCGGCGCCCGGCGGCUCGAGCCCGGGUAAGUCUAAAUAGUCUGCAUGCCGCCGGGCGCCAUGCCUGCAGGUCGACUCUAGAAAACAUG
binding signal [5]: 4.97 log2 enrichment (interaction score)

GGCUAGAACUAGUGGAUCCCCCGGCGCCCGGCGGCUCGAGCCCGGGUAAGUGUAAAAAGUCUGCAUGCCGCCGGGCGCCAUGCCUGCAGGUCGACUCUAGAAAACAUG
binding signal [7]: 3.42 log2 enrichment (interaction score)

GGCUAGAACUAGUGGAUCCCCCGGCGCCCGGCGGCUCGAGCCCGGGUAAGUGUUAAUAGUCUGCAUGCCGCCGGGCGCCAUGCCUGCAGGUCGACUCUAGAAAACAUG
binding signal [1]: 3.58 log2 enrichment (interaction score)

GGCUAGAACUAGUGGAUCCCCCGGCGCCCGGCGGCUCGAGCCCGGGUAAGUGUACAUAGUCUGCAUGCCGCCGGGCGCCAUGCCUGCAGGUCGACUCUAGAAAACAUG
binding signal [3]: 4.62 log2 enrichment (interaction score)

GGCUAGAACUAGUGGAUCCCCCGGCGCCCGGCGGCUCGAGCCCGGGUAAGCGUAAAUAGUCUGCAUGCCGCCGGGCGCCAUGCCUGCAGGUCGACUCUAGAAAACAUG
binding signal [10]: 2.95 log2 enrichment (interaction score) | binding signal [9]: 2.14 log2 enrichment (interaction score)
